# Laboratory results as given in the supplement of paper PMC10849652.
# Of roughly 8,800 targets only a part is listed; those with a hit were picked by preference. About 0.5% of all pairs of compound and target were hits. Unmarked numbers belong to inactive results.
# Columns and labels:
# Experiment in all cases: log2 fold change, soluble protein after heating vs DMSO (PISA); higher = thermal stabilisation; K562 lysate, 10 uM; active = over 0.2 and 3.5 SD of the protein, either way, in both replicates (recomputed)
# nilotinib = compound: Cc1cn(-c2cc(NC(=O)c3ccc(C)c(Nc4nccc(-c5cccnc5)n4)c3)cc(C(F)(F)F)c2)cn1 [nilotinib]
# How it was run: (§1)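 Pellets of K562 cells were dounce-homogenised in PBS pH 7.4 with 1 mM MgCl2, and the crude extract was held at 1 mg/mL protein for a 30 min treatment with 10 μM compound. Aliquots were heated for 3 min over 48°C-58°C and pooled before NP-40 was added to 0.5% at 4°C. The supernatant from 21,000xg for 90 min was quantified by TMTpro 16plex LC-MS/MS with channel sums equalised. Values are reported from duplicates as log-two fold change in thermal stability relative to solvent controls.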
# [1] = compound: Cc1nc(Nc2n[nH]c3c2CN(C(=O)N[C@H](CN(C)C)c2ccccc2)C3(C)C)c2sccc2n1
# How it was run: as §1
# dasatinib = compound: Cc1nc(Nc2ncc(C(=O)Nc3c(C)cccc3Cl)s2)cc(N2CCN(CCO)CC2)n1 [dasatinib]
# How it was run: as §1
# [2] = compound: Cc1ncc(-c2ccnc(Nc3ccc(S(C)(=O)=O)cc3)n2)n1C(C)C
# How it was run: as §1
# [3] = compound: Cn1cc(-c2ccc3c(c2)CCN3C(=O)Cc2cccc(C(F)(F)F)c2)c2c(N)ncnc21
# How it was run: as §1
# quisinostat = compound: Cn1cc(CNCC2CCN(c3ncc(C(=O)NO)cn3)CC2)c2ccccc21 [quisinostat]
# How it was run: as §1
# tipifarnib = compound: Cn1cncc1[C@@](N)(c1ccc(Cl)cc1)c1ccc2c(c1)c(-c1cccc(Cl)c1)cc(=O)n2C [tipifarnib]
# How it was run: as §1
# [4] = compound: NC(=O)Nc1cc(-c2cccc(F)c2)sc1C(=O)N[C@H]1CCCNC1
# How it was run: as §1
# [5] = compound: NC(=O)c1cnc(N[C@@H]2CCCC[C@@H]2N)nc1Nc1cccc(-n2nccn2)c1
# How it was run: as §1
# [6] = compound: NC1(c2ccc(-c3nc4ccn5c(=O)[nH]nc5c4cc3-c3ccccc3)cc2)CCC1
# How it was run: as §1
# Sequence of UniProt Q8NEB9 (Q8NEB9 whole entry, looked up): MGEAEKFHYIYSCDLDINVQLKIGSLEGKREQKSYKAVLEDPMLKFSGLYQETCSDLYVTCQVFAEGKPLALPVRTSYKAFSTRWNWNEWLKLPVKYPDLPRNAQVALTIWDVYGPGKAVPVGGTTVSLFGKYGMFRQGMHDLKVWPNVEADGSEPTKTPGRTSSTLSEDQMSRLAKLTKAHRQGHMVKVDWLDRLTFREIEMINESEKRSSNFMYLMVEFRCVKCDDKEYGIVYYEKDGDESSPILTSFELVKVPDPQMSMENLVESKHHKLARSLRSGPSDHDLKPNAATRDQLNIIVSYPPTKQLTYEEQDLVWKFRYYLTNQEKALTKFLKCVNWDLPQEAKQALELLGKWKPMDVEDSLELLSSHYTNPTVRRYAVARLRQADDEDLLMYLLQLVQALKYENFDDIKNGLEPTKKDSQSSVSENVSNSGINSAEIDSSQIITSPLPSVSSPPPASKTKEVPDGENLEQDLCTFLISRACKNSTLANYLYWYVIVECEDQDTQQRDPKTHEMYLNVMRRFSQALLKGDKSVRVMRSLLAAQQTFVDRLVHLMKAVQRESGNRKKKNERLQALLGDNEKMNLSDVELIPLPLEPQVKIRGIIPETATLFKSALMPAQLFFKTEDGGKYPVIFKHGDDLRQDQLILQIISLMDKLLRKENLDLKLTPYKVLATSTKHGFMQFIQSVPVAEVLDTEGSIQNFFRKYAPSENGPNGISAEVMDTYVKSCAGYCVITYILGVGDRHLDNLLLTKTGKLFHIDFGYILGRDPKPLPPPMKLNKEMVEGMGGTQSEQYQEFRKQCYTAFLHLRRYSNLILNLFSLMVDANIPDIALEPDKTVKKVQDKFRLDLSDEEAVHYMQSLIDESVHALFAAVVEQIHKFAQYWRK
# Sequence of UniProt Q13362 (Q13362 whole entry, looked up): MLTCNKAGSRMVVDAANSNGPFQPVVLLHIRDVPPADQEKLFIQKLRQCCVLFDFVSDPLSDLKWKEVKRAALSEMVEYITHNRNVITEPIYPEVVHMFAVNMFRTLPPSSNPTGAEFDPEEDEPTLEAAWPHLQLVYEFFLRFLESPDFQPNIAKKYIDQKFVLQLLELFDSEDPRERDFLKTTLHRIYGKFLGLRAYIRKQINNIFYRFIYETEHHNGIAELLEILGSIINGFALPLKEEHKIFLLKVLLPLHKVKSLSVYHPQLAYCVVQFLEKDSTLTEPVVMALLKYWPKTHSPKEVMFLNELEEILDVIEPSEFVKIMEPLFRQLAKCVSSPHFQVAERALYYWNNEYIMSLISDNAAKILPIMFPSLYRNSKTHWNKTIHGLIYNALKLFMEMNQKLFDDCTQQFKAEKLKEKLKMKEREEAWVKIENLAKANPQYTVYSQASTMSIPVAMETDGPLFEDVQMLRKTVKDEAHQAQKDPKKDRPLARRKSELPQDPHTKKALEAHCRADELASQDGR
# Sequence of UniProt P48147 (P48147 whole entry, looked up): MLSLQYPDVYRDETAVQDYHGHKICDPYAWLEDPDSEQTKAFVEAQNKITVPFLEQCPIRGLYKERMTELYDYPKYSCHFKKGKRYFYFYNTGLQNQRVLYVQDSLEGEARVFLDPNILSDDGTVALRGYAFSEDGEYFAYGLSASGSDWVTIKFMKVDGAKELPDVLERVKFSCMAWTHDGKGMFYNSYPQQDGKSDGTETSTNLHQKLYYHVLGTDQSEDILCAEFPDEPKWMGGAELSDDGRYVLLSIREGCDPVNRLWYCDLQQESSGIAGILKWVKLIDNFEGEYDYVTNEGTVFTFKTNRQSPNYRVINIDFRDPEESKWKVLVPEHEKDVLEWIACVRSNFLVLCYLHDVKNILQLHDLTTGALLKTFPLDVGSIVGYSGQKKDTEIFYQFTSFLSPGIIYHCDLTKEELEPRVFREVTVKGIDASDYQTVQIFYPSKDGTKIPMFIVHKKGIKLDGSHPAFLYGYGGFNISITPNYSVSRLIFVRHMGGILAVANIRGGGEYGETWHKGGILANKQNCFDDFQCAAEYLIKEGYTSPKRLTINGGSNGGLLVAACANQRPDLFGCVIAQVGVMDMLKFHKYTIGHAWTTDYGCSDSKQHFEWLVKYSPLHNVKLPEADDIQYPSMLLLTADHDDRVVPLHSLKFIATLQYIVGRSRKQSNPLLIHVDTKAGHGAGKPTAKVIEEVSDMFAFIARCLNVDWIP
# Sequence of UniProt Q9BRX2 (Q9BRX2 whole entry, looked up): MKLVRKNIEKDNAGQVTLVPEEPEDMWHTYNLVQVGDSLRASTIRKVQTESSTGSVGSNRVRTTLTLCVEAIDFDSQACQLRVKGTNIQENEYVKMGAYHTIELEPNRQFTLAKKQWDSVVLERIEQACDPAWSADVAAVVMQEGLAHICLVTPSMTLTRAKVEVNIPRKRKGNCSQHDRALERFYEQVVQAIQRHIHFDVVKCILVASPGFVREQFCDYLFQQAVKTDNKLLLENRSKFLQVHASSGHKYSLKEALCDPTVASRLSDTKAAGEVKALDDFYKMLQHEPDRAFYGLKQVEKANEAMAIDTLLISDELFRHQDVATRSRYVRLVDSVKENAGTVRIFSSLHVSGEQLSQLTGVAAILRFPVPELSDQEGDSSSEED
# Sequence of UniProt P78364 (P78364 whole entry, looked up): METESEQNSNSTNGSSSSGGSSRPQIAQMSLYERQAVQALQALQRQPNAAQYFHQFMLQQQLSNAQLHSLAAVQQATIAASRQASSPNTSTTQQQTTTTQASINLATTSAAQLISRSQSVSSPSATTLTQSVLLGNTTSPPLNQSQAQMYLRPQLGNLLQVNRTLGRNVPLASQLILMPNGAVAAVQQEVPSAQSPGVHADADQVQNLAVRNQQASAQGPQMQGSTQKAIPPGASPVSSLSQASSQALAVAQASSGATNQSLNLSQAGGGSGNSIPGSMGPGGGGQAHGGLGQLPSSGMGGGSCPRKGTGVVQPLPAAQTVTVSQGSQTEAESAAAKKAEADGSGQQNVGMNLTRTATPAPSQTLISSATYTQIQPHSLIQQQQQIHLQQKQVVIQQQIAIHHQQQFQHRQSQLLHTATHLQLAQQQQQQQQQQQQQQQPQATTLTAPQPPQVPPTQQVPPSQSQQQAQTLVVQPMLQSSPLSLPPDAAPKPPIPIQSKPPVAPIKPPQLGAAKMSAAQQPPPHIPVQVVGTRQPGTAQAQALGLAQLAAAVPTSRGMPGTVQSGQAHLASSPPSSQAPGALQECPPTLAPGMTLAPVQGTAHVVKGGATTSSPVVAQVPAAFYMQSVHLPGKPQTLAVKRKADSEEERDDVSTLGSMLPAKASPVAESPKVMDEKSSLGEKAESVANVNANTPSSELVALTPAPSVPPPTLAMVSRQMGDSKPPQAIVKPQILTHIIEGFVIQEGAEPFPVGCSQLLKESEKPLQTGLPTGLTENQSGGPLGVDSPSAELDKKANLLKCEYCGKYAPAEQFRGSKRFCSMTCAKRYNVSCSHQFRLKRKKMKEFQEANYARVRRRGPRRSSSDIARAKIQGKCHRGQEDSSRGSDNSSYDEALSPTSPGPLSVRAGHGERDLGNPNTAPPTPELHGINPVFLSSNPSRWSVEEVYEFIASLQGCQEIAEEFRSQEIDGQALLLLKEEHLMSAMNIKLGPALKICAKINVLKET
# Sequence of UniProt Q6P996 (Q6P996 whole entry, looked up): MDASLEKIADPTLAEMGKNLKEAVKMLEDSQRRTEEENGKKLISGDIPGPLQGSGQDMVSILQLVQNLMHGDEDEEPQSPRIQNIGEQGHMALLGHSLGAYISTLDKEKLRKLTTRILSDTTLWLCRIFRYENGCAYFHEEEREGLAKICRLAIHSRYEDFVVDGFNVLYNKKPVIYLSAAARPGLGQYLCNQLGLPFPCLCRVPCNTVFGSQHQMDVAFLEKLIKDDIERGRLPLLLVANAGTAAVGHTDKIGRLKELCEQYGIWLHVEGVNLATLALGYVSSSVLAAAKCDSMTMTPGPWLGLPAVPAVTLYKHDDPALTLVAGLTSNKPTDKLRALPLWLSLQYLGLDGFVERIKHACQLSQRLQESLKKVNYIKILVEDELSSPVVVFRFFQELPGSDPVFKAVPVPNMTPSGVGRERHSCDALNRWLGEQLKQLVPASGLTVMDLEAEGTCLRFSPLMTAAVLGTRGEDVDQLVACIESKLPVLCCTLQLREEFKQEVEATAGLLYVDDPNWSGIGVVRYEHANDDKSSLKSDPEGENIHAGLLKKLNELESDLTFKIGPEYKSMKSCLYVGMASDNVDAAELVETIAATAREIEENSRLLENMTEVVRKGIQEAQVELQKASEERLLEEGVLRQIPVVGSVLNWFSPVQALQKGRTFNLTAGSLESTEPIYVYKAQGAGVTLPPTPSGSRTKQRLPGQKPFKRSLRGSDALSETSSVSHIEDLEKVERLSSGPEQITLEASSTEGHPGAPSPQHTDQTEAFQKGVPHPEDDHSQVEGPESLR
# Sequence of UniProt O00264 (O00264 whole entry, looked up): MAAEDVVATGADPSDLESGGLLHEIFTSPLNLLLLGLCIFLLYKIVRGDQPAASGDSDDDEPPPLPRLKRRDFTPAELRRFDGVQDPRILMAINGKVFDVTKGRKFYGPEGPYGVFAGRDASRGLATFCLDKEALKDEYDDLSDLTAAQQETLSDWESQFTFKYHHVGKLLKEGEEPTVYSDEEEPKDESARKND
# Sequence of UniProt P07737 (P07737 whole entry, looked up): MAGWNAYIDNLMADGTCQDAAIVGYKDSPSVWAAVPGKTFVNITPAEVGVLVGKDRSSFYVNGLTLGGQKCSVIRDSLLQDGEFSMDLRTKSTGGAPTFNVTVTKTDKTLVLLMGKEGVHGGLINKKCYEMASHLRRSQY
# Sequence of UniProt Q9BSG0 (Q9BSG0 whole entry, looked up): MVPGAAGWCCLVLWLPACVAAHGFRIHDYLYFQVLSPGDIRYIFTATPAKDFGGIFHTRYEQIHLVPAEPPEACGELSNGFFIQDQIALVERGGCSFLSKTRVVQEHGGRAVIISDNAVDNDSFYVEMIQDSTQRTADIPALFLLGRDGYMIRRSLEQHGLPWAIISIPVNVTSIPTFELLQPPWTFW
# Sequence of UniProt Q9H2H8 (Q9H2H8 whole entry, looked up): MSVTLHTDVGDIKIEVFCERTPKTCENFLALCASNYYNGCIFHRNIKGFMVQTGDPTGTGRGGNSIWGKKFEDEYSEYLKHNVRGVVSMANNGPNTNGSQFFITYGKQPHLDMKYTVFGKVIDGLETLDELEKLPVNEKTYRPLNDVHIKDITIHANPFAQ
Target,log2 fold change (nilotinib),log2 fold change [1],log2 fold change (dasatinib),log2 fold change [2],log2 fold change [3],log2 fold change (quisinostat),log2 fold change (tipifarnib),log2 fold change [4],log2 fold change [5],log2 fold change [6]
PRG4 (UniProt Q92954),-0.092,0.196,-0.028,0.196,0.024,-0.285,0.17,0.057,-0.09,
PGRMC1 (UniProt O00264),0.028,0.015,0.026,-0.078,0.012,0.106,0.003,-0.059,0.017,0.056
PDIA4 (UniProt P13667),0.008,-0.006,0.006,0.014,0.004,0.154,0.029,-0.004,-0.02,0.008
PITRM1 isoform 2 (UniProt Q5JRX3),0.014,-0.035,0.011,-0.021,-0.002,0.021,0.013,0.005,0,-0.008
POLR2M (UniProt P0CAP2),-0.033,-0.014,-0.032,0.012,-0.056,-0.015,0.007,0.012,0.002,0.014
PPIL3 (UniProt Q9H2H8),0.121,0.023,-0.049,0.176,-0.032,0.017,-0.028,-0.025,-0.054,-0.051
PLXNB2 (UniProt O15031),-0.052,0.019,-0.036,0.013,0.003,0.016,-0.017,0.042,-0.024,-0.006
PDAP1 (UniProt Q13442),0,0.002,0.066,-0.01,-0.009,0.013,0.044,0.017,-0.016,-0.032
PUM1 isoform 3 (UniProt Q14671),-0.072,-0.012,-0.027,0.03,0.016,0.01,-0.057,0.004,-0.021,0.028
PHC1 (UniProt P78364),0.054,0.023,0.087,-0.024,-0.049,-0.003,-0.02,0.003,,
PWP2 (UniProt Q15269),0.016,-0.006,-0.033,-0.032,-0.023,-0.056,0.004,0.036,-0.022,0.011
PFN1 (UniProt P07737),-0.002,0.002,0.022,-0.008,-0.006,0.008,0.03,-0.018,-0.018,0.014
PREP (UniProt P48147),0,-0.014,-0.026,-0.002,0.007,0.008,0.023,0.011,0.006,-0.005
PTPN7 isoform 3 (UniProt P35236),-0.03,0.017,-0.088,-0.021,0.064,0.008,0.054,-0.006,-0.015,-0.043
PKP3 isoform 2 (UniProt Q9Y446),-0.034,-0.021,0,-0.039,-0.001,-0.012,0.007,-0.051,-0.021,0.02
PFAS (UniProt O15067),0.015,-0.023,-0.031,-0.017,0.008,-0.037,0.01,0.01,0.005,-0.009
POLB (UniProt P06746),0.035,-0.013,0,-0.026,0.008,-0.028,0.002,0.022,0.012,-0.053
PHACTR4 isoform 2 (UniProt Q8IZ21),0.005,-0.004,0.022,-0.016,0.012,-0.017,-0.015,-0.006,-0.002,-0.027
PPP2R5C isoform 4 (UniProt Q13362),-0.012,-0.005,0.031,-0.002,0.017,-0.126,0.021,0.079,-0.013,-0.04
PIK3R2 (UniProt O00459),0.007,-0.006,-0.023,0.003,-0.008,-0.04,-0.001,0.031,0.017,0.263
PELO (UniProt Q9BRX2),0.012,-0.025,0.052,-0.026,0.032,-0.022,0.007,0.037,0.018,-0.029
POLR2B (UniProt P30876),-0.027,0.01,-0.065,0.004,0.003,-0.057,-0.012,0.027,-0.004,-0.03
PTPN2 (UniProt P17706),0,0.026,-0.026,-0.041,0.014,-0.067,-0.001,0.025,0.006,-0.005
PRADC1 (UniProt Q9BSG0),0.1,-0.1,0.019,-0.047,0.053,-0.007,0.296,-0.031,-0.016,0.013
PIP4P2 (UniProt Q8N4L2),0.287 (active),-0.073,-0.171,-0.015,-0.048,0.035,-0.148,-0.016,0.121,-0.007
PRMT5 (UniProt O14744),0,0.005,0.094,-0.024,-0.028,-0.027,0,0.035,-0.015,-0.019
PIK3C3 (UniProt Q8NEB9),-0.001,-0.011,-0.05,0.062,-0.025,-0.022,-0.054,0.027,0.04,-0.008
PRKAR2B (UniProt P31323),0.023,-0.078,-0.104,0.013,0.031,0.073,0.019,-0.1,-0.028,0.013
PTPN1 (UniProt P18031),-0.001,0.019,-0.062,0.007,0.027,-0.051,-0.032,0.039,0.026,0.021
PDXDC1 (UniProt Q6P996),0.058,0.064,-0.098,-0.024,0.022,-0.035,-0.074,0.019,0.042,0.012
